Our source for the INHIBITION values is ChEMBL document CHEMBL4513216, “Probing the Open Global Health Chemical Diversity Library for Multistage-Active Starting Points for Next-Generation Antimalarials” (ACS Infect Dis, 2020).

Out of some 69,000 compounds screened, about 8,600 (12%) showed an effect of 50% or more. Many of the other results were omitted from the sample, so strong results are more common in it than they were.

The subject of the test is Plasmodium berghei. The test can be described thus: Screen against P. berghei liver stage (PbLuc), transformed with Luciferase, at 10uM. It is filed as functional, HepG2. As to conditions: tested at 10 uM.
For `CC(=O)Nc1cccc2c1ccn2CC(=O)Nc1ncc[nH]1`, the INHIBITION is 25.8%.

Regarding `O=C(Nc1ccc(-c2nnc[nH]2)cc1)C1CCN1Cc1ccccc1` (centres undefined), the INHIBITION was -17.3%. For `CCc1ccc(S(=O)(=O)Nc2ccncc2)s1` the value was -6.4%; for `CNS(=O)(=O)CCCN1CCN(C(C#N)c2ccccc2)CC1` (centres undefined), 47.3%. With `CC1CCN(C(=O)C2(Cc3cc(C4CCOC4)no3)CCNCC2)CC1` (centres undefined) the figure was 32.3%. For `COc1ccc(NC(=O)Cn2ccc3c(=O)n(C)ccc32)cc1OC` the value was -14.2%; for `COCCNc1ccccc1CNC(=O)NCc1nc(C)c(C)s1`, 72%. With `O=S(=O)(c1cc(F)ccc1F)N1CCCC1c1ccncc1` (centres undefined), the INHIBITION is 19.3%. For `CCS(=O)(=O)CC(=O)NC(C)c1ccccc1Oc1ccccc1` (centres undefined) the value was -3.94%. With `N#CC(NC(=O)CNC(=O)c1ccccc1)c1ccsc1` (centres undefined) the figure was 18.5%; with `CN1CCN(S(=O)(=O)c2cccc(C#N)c2)c2ccc(F)cc21`, 62.4%. For `CN1CCOC(C(=O)Nc2ccc3c(c2)nc(C(C)(C)C)n3C)C1` (centres undefined) the value was 93.9%. `CCc1nnc2n1CCN(C(=O)c1nc(-c3ccco3)sc1C)C2`: the INHIBITION amounted to 21.5%. For `COc1ccccc1CN(C)Cc1ccnc(C2CCCO2)n1` (centres undefined) the value was 14.755%; for `CCn1nccc1CNC(=O)C1CCC1`, 21.8%; for `CC(=O)N1CC(C)CN(C(=O)c2cccnc2C)c2ccccc21` (centres undefined), -9.8%. On to `Oc1cc(CC2COCCN(CC3(O)CCOCC3)C2)ncn1` (centres undefined), for which the INHIBITION is on record as 6.26%. `COCCC(=O)NCCc1nc(N(C)C)ncc1-c1ccncc1`: the INHIBITION was 2.5%. Turning to `Cc1cnccc1CN(C)C1CCN(c2ncnc3[nH]cnc23)CC1`, the INHIBITION turned out to be 48.9%. For the compound `Cc1cccc(CN2CCc3onc(CN(C)C)c3C2)n1`, the INHIBITION is -14.2%. With `CCc1noc(CN2CCN(C(=O)C3CC3)CC2)n1` the figure was 54.4%; with `O=C(C1CCN(c2snc3ccccc23)CC1)N1CCCCCC1`, 36.2%; with `CC(C)c1nccn1CCC(=O)N1CCCCC1c1ccn[nH]1` (centres undefined), 30.95%. For `CN(C)CCN1C(=O)CCC12CCCN(C(=O)N(C)C)CC2` (centres undefined), the INHIBITION is given as 9.97%. As to `OCc1cccc(OCc2ccon2)c1`, the INHIBITION is 36.8%. For `CC(=O)N1CC[C@H]2[C@H](C[C@@H](Cn3cncn3)N2c2nccs2)C1` the value was 85.4%; for `Cn1cccc1C(=O)NCc1cn2c(n1)CN(C(=O)c1ccsc1)CC2`, 61.1%; for `CN(C)CCn1c2c(ccc1=O)CC(NC(=O)c1ccsc1)CC2` (centres undefined), 37.5%.

With `COc1ccccc1OC1CN(C(=O)CN(C)Cc2ccncc2)C1`, the INHIBITION is given as -2.04%. Take `COCCN1CCC2(CC1)CC1(CCN(S(C)(=O)=O)CC1)N(C)C2=O`: the INHIBITION was determined as 40.8%. Turning to `Cc1nc(C)c(C(=O)N2C[C@@H](C(=O)O)[C@H](C3CC3)C2)s1`, the INHIBITION came to 76.9%.

As for `N#Cc1ccsc1NC(=O)CCN1CCn2c(nnc2C2CC2)C1`, the INHIBITION is -25.9%. On to `O=C(c1ccc(Cl)cc1)N1CC2(CCNC2)OCc2ccccc21` (centres undefined), for which the INHIBITION was found to be 39.1%. `CCn1ccnc1CN1CCCC1c1noc(C2CC2)n1` (centres undefined): the INHIBITION is 40.9%. As for `O=C(NC1CC1)c1cc(NC(=O)N2CCOCC2)ccc1Cl`, the INHIBITION amounted to 68.3%. For `Cc1ccc([C@@]2(O)CC[C@@H]3CN(S(=O)(=O)C(C)C)C[C@@H]32)cc1` the value was 3.91%; for `CN(C)c1nc2c(c(N(C)C)n1)CCN(C(=O)CN1C[C@H]3CC[C@@H]1C3)C2`, 11.7%. For `CCOCCOC(C)C(=O)NCc1ccc(N2CCCCC2)cc1` (centres undefined) the value was 21.7%; for `C[C@]1(O)CN(Cc2ncccc2F)CC[C@@H]1Oc1cccc(F)c1`, 50.1%. `Cn1cnc(S(=O)(=O)NCCN2CCCCCC2)c1Cl`: the INHIBITION is 31.2%. With `COc1ccc(CN(Cc2cccnc2)CC2CCCO2)c(OC)c1` (centres undefined) the figure was 22.2%. For `Cc1noc(C)c1C(=O)N1CCCN(Cc2nccn2C(C)C)CC1` the value was 4.1%; for `COc1ccc(C)cc1NC(=O)Nc1cnc(O)nc1O`, 0.29%. As to `Cc1cc(NC(=O)NCCCSc2nncn2C)no1`, the INHIBITION is reported as 15%.

Take `CNC(=O)CN1CCCC12CCN(C(=O)c1cccc(F)c1)CC2`: the INHIBITION amounted to 14.9%. For `Cn1ccnc1NC[C@@H]1CCC[C@@H]2CN(Cc3nccs3)C[C@@H]21` the value was 29%. For `CCOC(=O)CNC(=O)NCc1cccn1Cc1ccccc1` the value was 40.8%. For `COc1cccc2c(=O)n(C3CCNCC3)cnc12` the value was 57.3%; for `O=C1NC2(CCN(Cc3ccsc3)CC2)CC1c1ccncc1` (centres undefined), 12.6%.

Take `CC(=O)Nc1ccc(Oc2cc(C)nc(C3CCCNC3)c2)cc1` (centres undefined): the INHIBITION is on record as 14.355%. With `COCCN1CCC2(CCC1=O)CN(C1CCOCC1)CCN2C` (centres undefined) the figure was 17.8%; with `Cc1cc(C)n(CCCC(=O)N2CCc3ncc(Cl)cc3C2)n1`, -50.2%. For `c1cc(CO[C@@H]2CC[C@H]3[C@H]2OCCN3CC2CCOCC2)ccn1` the value was 68.8%; for `CN(C)c1ccc(CNCc2ccc(N3CCOCC3)cc2)cn1`, -0.551%.
